# Assay results reported in PubChem BioAssay (NCATS).
# Values without a mark were called inactive. Records with an inconclusive call do not appear. A call without a number means that no potency is given here. The source made the active and inactive calls. Unless noted, calls follow the shape of the dose curve; as a rule, active = well fitted curve in either direction with a large enough effect (not every such curve was filed as active); inconclusive = small, poorly fitted or top-dose-only effect, or another doubt; inactive = flat fitted curve, though single readings scatter.
# Experiments:
# [1] = AP1 Signaling Pathway (AID 357); conditions: ME-180 AP-1-bla reporter, EGF-induced, beta-lactamase ratio, 5 h; at 17.2 µM (top of the series) unless noted;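 also: ME-180 reporter cells stimulated with EGF at its EC50 level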
# Method in brief: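 A ratiometric CCF4 readout (405 nm excitation; 460 and 530 nm emission) quantified AP-1-driven beta-lactamase in ME-180 cells after 5 h with compound and EC50 EGF; AC50 values were derived for activators and inhibitors.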
# [2] = NFAT Signaling Pathway (AID 444); conditions: Jurkat NFAT-bla M1, carbachol, beta-lactamase ratio, 5 h; at 17.2 µM (top of the series) unless noted;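 also: carbachol stimulus at about its EC50 of 1 µM final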
# Method in brief: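 Jurkat cells with NFAT-driven β-lactamase reporter and co-expressed M1 receptor, stimulated with carbachol (final 1 uM, ~EC50), compound titration, 5 h at 37 °C. CCF4 loaded 1 h at RT; 460/530 nm ratio gave %activity and AC50.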
# [3] = biological target: Mitogen-activated protein kinase 10 (Mus musculus) (UniProt Q61831); experiment: JNK3 AlphaScreen Assay (AID 530);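 also: kinase came from lysate of stimulated human HepG2 cells; signal reports phosphorylation of biotinylated GST-cJun 1-79 at Ser73 with 10 µM ATP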
# Method in brief: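 Activity was read by AlphaScreen after JNK3-containing HepG2 lysate (cytokine pre-activated) phosphorylated biotinylated GST-cJun with 10 uM ATP at room temperature. Phospho-Ser73 cJun antibody with Protein-A acceptor beads provided detection.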
# [4] = biological target: 3',5'-cyclic-AMP phosphodiesterase 4B (Homo sapiens) (UniProt Q07343); experiment: qHTS Assay for Inhibitors of PDE-IV (AID 607; active = well fitted activation curve with a large enough effect in the main read-out, with a control signal flat, not every such curve was filed as active)
# 3',5'-cyclic-AMP phosphodiesterase 4B (Homo sapiens), sequence (Q07343 whole entry, looked up): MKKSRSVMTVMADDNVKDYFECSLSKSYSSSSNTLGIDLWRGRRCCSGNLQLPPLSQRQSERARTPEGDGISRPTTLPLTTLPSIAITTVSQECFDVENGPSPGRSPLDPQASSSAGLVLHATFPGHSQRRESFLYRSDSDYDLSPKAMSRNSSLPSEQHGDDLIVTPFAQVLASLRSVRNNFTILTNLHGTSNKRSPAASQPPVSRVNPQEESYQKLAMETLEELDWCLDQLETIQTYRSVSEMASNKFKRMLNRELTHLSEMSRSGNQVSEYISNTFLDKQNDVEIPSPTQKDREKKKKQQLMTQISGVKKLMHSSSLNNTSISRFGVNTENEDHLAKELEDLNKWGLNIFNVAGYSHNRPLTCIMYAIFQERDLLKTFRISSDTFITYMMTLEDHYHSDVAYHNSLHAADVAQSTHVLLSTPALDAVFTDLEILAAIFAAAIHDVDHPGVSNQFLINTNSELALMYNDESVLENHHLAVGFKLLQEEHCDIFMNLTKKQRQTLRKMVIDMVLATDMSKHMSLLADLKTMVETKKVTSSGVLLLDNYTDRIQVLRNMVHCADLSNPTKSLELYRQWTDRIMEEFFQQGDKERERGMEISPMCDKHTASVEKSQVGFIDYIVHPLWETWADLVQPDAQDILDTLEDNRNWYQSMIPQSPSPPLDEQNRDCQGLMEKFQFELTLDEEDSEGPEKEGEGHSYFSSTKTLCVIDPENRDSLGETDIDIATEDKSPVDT
# Method in brief: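 Cell-based read-out of cAMP via a modified cyclic nucleotide-gated channel and membrane potential dye (535/590 nm) in HEK293 cells expressing PDE4 endogenously. Compounds tested up to 22.9 uM final; 100 uM RO 20-1724 reference.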
# [5] = qHTS Assay for Identification of Small Molecule Antagonists for NFkB Signaling Pathway (AID 895; active = well fitted inhibition curve with a large enough effect in the signal ratio, with a control signal flat, not every such curve was filed as active; the % refers to the signal ratio)
# Method in brief: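 ME-180 NFkB-bla cells (beta-lactamase under NFkB response element), plated overnight, treated with compound then 10 pM TNF alpha (about EC50) for 5 hrs at 37 C. LiveBLAzer FRET read at 460/530 nm emission, 405 nm excitation.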
# [6] = qHTS Assay for Identification of Small Molecule Agonists for Thrombopoietin (TPO) Signaling Pathway (AID 917; active = well fitted curve in the direction sought with a large enough effect; an effect the other way counts as inactive or inconclusive)
# Method in brief: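 Human TPO receptor–transfected Ba/F3 cells (murine, IL-3-dependent) in IL-3-deficient medium; compounds plus TPO at EC50, 26 pM final; 24 hrs, 37 C; GpIIb-luciferase luminescence after 10 min RT detection.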
# [7] = biological target: Pyruvate kinase PKM (Homo sapiens) (UniProt P14618); experiment: qHTS Assay for Activators of Human Muscle Pyruvate Kinase (AID 954; active = well fitted curve in the direction sought with a large enough effect, not every such curve was filed as active)
# Pyruvate kinase PKM (Homo sapiens), sequence (P14618 whole entry, looked up): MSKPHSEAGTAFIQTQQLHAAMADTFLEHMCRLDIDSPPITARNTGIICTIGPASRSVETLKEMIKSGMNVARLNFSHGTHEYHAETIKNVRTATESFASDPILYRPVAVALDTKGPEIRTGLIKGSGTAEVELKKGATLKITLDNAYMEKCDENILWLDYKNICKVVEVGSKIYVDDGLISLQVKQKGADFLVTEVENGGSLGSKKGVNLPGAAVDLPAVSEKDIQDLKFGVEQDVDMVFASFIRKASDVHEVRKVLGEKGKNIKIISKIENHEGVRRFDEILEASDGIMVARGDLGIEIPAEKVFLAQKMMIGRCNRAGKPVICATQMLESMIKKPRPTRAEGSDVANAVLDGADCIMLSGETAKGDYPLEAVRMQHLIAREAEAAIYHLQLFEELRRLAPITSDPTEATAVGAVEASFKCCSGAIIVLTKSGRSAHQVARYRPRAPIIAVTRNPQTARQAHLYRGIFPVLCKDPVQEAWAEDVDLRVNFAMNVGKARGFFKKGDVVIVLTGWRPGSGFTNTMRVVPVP
# Method in brief: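 ATP production by PKM2 detected via luciferase luminescence after 1 h room-temperature reaction (0.1 nM enzyme, PEP at Km 0.5 mM, ADP 0.1 mM, pH 7.2 imidazole buffer). Inhibition scaled to no-enzyme control; activation referenced to 0.3 nM enzyme wells.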
# [8] = biological target: Alpha-galactosidase (Coffea arabica) (UniProt Q42656); experiment: Counterscreen for Glucocerebrosidase Inhibitors: qHTS Assay for Coffee Bean alpha-Galactosidase at pH 4.5 (AID 957; active = well fitted curve in the direction sought with a large enough effect; an effect the other way counts as inactive or inconclusive)
# Alpha-galactosidase (Coffea arabica), sequence (Q42656 whole entry, looked up): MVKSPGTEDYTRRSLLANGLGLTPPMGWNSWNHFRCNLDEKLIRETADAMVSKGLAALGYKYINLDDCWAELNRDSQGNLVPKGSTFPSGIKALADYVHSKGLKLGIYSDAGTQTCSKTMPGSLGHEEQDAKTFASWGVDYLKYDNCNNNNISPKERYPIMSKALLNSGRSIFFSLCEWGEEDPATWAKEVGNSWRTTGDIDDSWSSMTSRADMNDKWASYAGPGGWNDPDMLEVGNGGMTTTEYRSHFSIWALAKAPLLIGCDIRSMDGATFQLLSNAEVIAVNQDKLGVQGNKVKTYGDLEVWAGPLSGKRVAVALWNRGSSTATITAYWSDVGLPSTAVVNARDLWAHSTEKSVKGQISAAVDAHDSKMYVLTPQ
# Method in brief: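 Fluorogenic qHTS at pH 4.5 (citrate buffer with Tween-20): 2 nM enzyme, 80 uM 4-MU-alpha-galactoside substrate, compound titrated 0.7 nM to 77 uM, 20 min room temperature. Glycine/NaOH stop; 4-MU read Ex 365/Em 440; Hill-equation AC50 against no-enzyme and enzyme controls.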
# [9] = biological target: Alpha-galactosidase A (Homo sapiens) (UniProt P06280); experiment: Counterscreen for Glucocerebrosidase Inhibitors: qHTS Assay for Human alpha-Galactosidase at pH 4.5 (AID 992; active = well fitted curve in the direction sought with a large enough effect; an effect the other way counts as inactive or inconclusive)
# Alpha-galactosidase A (Homo sapiens), sequence (P06280 whole entry, looked up): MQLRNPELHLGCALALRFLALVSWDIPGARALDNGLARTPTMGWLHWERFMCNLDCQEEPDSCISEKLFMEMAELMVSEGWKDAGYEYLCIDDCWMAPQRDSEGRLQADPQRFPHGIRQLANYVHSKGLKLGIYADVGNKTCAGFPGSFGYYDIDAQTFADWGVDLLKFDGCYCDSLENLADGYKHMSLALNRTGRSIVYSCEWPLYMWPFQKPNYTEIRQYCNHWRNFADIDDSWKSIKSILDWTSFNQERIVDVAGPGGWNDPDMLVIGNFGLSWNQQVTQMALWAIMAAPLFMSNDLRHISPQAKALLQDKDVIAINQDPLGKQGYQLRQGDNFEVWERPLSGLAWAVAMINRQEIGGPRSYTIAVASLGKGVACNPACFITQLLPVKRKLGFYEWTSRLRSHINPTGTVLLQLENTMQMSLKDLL
# Method in brief: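 Fluorogenic 1536-well qHTS at pH 4.5 (citrate, Tween-20): 2 nM enzyme, 80 uM 4-MU-alpha-galactoside, 20 min room temperature, NaOH/glycine stop. Titration 0.7 nM to 77 uM, data normalized to no-enzyme and full-activity controls, Hill-fitted AC50.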
# [10] = biological target: alpha-glucosidase (Oryza sativa, rice) (UniProt Q653V4); experiment: Counterscreen for Glucocerebrosidase Inhibitors: qHTS Assay for Rice alpha-Glucosidase at pH 5.0 (AID 997; active = well fitted curve in the direction sought with a large enough effect; an effect the other way counts as inactive or inconclusive)
# Method in brief: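 Endpoint fluorogenic assay at pH 5.0: compounds (0.7 nM to 77 uM) titrated against 4 nM rice enzyme and 400 uM 4-MU-alpha-glucoside for 20 min at room temperature; NaOH/glycine stop, read ex 365/em 440 nm, Hill-fitted AC50.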
# [11] = biological target: Alpha-galactosidase (Coffea arabica) (UniProt Q42656); experiment: Counterscreen for Glucocerebrosidase Inhibitors: qHTS Assay for Coffee Bean alpha-Galactosidase at pH 5.9 (AID 998; active = well fitted curve in the direction sought with a large enough effect; an effect the other way counts as inactive or inconclusive)
# Method in brief: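 Enzyme 2 nM + cpd (0.7 nM–77 uM titration) + 4-MU-alpha-Gal 80 uM, pH 5.9 citrate/Tween-20, RT 20 min, NaOH/glycine stop pH 10, fluor 365/440. Normalized to no-enzyme and full-activity controls; Hill-fit AC50.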
# [12] = Stat Signaling Pathway (AID 446);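 also: ME-180 cervical cancer cells given 40 pM IL-6 alongside compound; SIE-controlled beta-lactamase reporter measured as 460/530 nm FRET emission ratio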
# Method in brief: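 FRET read-out (405 nm excitation, 460/530 nm emission) of a beta-lactamase reporter under a STAT-inducible element in ME-180 cervical carcinoma cells. Cells with compound receive 40 pM IL-6 for 5 h. Values are normalised to AC90 stimulation and AC90 JAK-inhibitor controls.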
# [13] = biological target: Glucocorticoid receptor (Homo sapiens) (UniProt P04150); experiment: GR-GFP Redistribution (AID 450;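 active = compounds whose dose series gives a full or clear partial fitted curve of increased nuclear translocation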; also: potency is read from the fitted curve at half-maximal effect); conditions: U2OS GR-GFP nuclear translocation, laser cytometry, 2 h
# Glucocorticoid receptor (Homo sapiens), sequence (P04150 whole entry, looked up, the tested form may be a part): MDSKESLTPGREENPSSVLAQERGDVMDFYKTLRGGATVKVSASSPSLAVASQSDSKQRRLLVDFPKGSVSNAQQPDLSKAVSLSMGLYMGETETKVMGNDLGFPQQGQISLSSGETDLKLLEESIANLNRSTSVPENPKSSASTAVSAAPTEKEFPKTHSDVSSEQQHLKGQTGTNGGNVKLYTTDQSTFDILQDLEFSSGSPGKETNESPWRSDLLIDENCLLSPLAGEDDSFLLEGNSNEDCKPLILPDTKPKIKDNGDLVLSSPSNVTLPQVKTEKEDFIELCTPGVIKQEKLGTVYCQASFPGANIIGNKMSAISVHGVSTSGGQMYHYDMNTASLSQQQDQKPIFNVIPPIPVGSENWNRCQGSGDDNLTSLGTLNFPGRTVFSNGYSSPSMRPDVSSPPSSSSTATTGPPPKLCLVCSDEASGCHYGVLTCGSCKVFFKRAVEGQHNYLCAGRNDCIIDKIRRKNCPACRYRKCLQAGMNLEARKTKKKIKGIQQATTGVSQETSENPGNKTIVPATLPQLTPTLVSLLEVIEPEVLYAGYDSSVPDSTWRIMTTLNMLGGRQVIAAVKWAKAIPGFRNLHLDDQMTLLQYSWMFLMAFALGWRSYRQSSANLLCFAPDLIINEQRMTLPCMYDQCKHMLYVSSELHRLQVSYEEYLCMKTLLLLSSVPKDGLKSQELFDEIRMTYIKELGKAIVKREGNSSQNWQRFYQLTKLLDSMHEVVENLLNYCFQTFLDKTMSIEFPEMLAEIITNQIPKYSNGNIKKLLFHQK
# [14] = qHTS Assay for Identification of Small Molecule Agonists for Hypoxia Response Element Signaling Pathway (AID 914; active = well fitted activation curve with a large enough effect in the signal ratio, with a control signal flat, not every such curve was filed as active; the % refers to the signal ratio); conditions: ME-180 HRE-bla reporter, beta-lactamase ratio, CoCl2, 17 h; activation: active compounds read high
# Method in brief: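 ME-180 cells carrying an HRE-driven beta-lactamase reporter were treated with compounds in a titration series plus an EC50 level of CoCl2 for 17 h at 37 degrees Celsius; CCF4 readout as the 460nm/530nm ratio gave AC50 values.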
# [15] = biological target: Glucocorticoid receptor (Homo sapiens) (UniProt P04150); experiment: GR-EFC Redistribution (AID 451; calls by dose curve; also: potency is read from the fitted curve at half-maximal effect); conditions: CHO-K1 GR-EFC translocation, beta-gal luminescence, 2 h
# Method in brief: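 CHO-K1 cells expressing nuclear EA and GR-ED fragments of b-gal; compounds titrated up to 46 uM final, 2 h at 37 C. GR nuclear translocation read as complemented b-gal luminescence after 1 h RT detection.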
# [16] = biological target: Cytochrome P450 2C9 (Homo sapiens) (UniProt P11712); experiment: qHTS Assay for Inhibitors and Substrates of Cytochrome P450 2C9 (AID 883; active = well fitted curve in the direction sought with a large enough effect; an effect the other way counts as inactive or inconclusive; also: nearly all actives have a fitted effect of over 60% in size)
# Cytochrome P450 2C9 (Homo sapiens), sequence (P11712 whole entry, looked up): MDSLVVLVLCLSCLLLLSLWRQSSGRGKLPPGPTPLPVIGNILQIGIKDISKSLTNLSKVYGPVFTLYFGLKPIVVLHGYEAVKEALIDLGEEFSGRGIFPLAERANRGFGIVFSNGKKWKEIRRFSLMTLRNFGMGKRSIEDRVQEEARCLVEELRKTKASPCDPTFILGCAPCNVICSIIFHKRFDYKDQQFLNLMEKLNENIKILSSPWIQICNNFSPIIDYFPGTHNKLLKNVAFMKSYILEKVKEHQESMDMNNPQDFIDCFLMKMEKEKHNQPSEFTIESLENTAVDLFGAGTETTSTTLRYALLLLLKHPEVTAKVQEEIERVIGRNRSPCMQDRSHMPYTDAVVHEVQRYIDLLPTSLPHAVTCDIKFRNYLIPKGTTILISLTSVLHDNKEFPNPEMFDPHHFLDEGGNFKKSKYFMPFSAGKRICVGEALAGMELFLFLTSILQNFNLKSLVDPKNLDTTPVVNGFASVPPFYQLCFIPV
# Method in brief: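 Signal: luciferase luminescence reporting luciferin produced by CYP2C9. Conditions: 10nM enzyme, Luciferin-H 100uM at KM, 25mM KPO4, 37C, 60 min NADPH-driven reaction. Reference: 57uM sulphaphenazole as 100% inhibition.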
# [17] = biological target: Cytochrome P450 2D6 (Homo sapiens) (UniProt P10635); experiment: qHTS Assay for Inhibitors and Substrates of Cytochrome P450 2D6 (AID 891; active = well fitted curve in the direction sought with a large enough effect; an effect the other way counts as inactive or inconclusive; also: nearly all actives have a fitted effect of over 60% in size; also: potency is read from the fitted curve at half-maximal effect;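 as to activity change, negative = inhibition: luciferin methyl ether substrate demethylated by CYP2D6 with NADPH regeneration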)
# Cytochrome P450 2D6 (Homo sapiens), sequence (P10635 whole entry, looked up): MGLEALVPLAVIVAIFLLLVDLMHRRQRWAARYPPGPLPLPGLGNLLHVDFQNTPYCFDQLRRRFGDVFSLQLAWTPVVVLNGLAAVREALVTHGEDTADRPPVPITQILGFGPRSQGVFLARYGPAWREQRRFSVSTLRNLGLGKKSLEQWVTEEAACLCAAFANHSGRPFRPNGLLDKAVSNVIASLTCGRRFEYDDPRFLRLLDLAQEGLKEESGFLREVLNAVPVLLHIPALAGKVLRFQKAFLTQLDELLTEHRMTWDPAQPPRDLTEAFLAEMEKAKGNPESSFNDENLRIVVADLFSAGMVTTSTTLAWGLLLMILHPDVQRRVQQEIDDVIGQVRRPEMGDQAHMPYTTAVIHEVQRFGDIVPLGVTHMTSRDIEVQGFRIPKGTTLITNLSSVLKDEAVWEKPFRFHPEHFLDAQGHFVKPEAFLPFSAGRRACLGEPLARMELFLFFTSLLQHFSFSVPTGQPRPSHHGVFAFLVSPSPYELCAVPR
# Method in brief: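 Luminescent read-out of luciferin formed by 5 nM human CYP2D6 demethylating 30 uM Luciferin-ME EGE (Km level) over 60 min at room temperature after NADPH regeneration addition. Data normalized to full inhibition by 1.43 uM quinidine.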
# [18] = biological target: Cytochrome P450 2C19 (Homo sapiens) (UniProt P33261); experiment: qHTS Assay for Inhibitors and Substrates of Cytochrome P450 2C19 (AID 899; active = well fitted curve in the direction sought with a large enough effect; an effect the other way counts as inactive or inconclusive; also: nearly all actives have a fitted effect of over 60% in size)
# Cytochrome P450 2C19 (Homo sapiens), sequence (P33261 whole entry, looked up): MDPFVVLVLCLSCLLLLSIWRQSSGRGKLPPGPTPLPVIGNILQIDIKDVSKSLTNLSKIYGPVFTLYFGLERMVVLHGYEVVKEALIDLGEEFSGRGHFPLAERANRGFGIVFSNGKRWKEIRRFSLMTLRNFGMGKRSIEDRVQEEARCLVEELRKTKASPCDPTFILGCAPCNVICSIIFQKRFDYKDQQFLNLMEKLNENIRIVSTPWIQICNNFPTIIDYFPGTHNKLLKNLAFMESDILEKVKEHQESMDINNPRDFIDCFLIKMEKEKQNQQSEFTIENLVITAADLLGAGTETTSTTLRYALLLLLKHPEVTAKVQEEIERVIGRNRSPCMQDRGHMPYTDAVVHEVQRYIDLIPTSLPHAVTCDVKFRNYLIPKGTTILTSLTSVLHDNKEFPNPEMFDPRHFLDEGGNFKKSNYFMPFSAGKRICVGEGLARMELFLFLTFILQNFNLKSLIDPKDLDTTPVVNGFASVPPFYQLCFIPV
# Method in brief: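 Signal comes from luciferase acting on luciferin released by CYP2C19-mediated hydroxylation of Luciferin-H EGE, 10uM (KM). Assay mix: 5nM enzyme, 50mM KPO4; 60 min at 37C with NADPH regeneration. Data normalized against 57uM ketoconazole.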
# [19] = biological target: Guanine nucleotide-binding protein G(i) subunit alpha-1 (Homo sapiens) (UniProt P63096); experiment: qHTS Assay for Inhibitors of RGS12 GoLoco Motif Activity (Green Fluorophore) (AID 879; active = well fitted curve in the direction sought with a large enough effect; an effect the other way counts as inactive or inconclusive;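 also: negative values mean loss of peptide binding seen as reduced polarization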)
# Method in brief: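 A drop in FITC polarization marked displacement of the FITC-tagged RGS12 GoLoco peptide (10 nM) from Gαi1 (50 nM). Compounds were incubated 10 min at room temperature in Tris pH 7.5 buffer containing 150 mM NaCl, 0.1 mM GDP and 0.05% NP40; unlabeled peptide titration served as control.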
# [20] = biological target: Muscarinic acetylcholine receptor M1 (Rattus norvegicus) (UniProt P08482); experiment: qHTS Assay for Antagonists of Acetylcholine Muscarinic M1 Receptor: Measurement of IP-One Response (AID 944; active = well fitted curve in the direction sought with a large enough effect; an effect the other way counts as inactive or inconclusive; also: nearly all actives have a fitted effect of over 75% in size)
# Muscarinic acetylcholine receptor M1 (Rattus norvegicus), sequence (P08482 whole entry, looked up): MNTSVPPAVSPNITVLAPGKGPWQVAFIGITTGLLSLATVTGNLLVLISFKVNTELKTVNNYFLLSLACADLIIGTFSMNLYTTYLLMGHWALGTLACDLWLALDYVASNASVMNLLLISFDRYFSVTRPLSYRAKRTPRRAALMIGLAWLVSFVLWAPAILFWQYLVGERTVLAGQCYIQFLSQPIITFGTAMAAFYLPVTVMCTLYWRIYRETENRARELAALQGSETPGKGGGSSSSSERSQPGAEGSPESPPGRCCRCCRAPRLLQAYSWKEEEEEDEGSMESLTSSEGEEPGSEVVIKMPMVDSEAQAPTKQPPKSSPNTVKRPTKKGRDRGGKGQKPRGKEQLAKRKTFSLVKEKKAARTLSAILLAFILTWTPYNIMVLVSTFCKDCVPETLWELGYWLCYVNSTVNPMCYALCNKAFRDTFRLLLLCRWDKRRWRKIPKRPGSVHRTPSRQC
# Method in brief: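 IP1 accumulation measured via TR-FRET between d2-IP1 and Eu-cryptate anti-IP1 antibody after carbachol (200 nM, EC80) stimulation for 30 min; rat M1-transfected CHO cells received compound 10 min before agonist.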
# [21] = biological target: Cytochrome P450 3A4 (Homo sapiens) (UniProt P08684); experiment: qHTS Assay for Activators of Cytochrome P450 3A4 (AID 885; active = well fitted curve in the direction sought with a large enough effect; an effect the other way counts as inactive or inconclusive; also: nearly all actives have a fitted effect of over 65% in size)
# Method in brief: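 Luminescent readout of luciferin formed from 25 uM Luciferin-PPXE (KM level) by 20 nM CYP3A4 in 200 mM KPO4, with 60 min NADPH-driven reaction at room temperature after 10 min compound exposure. Ketoconazole (57 uM) defined 100% inhibition.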
# [22] = biological target: Muscarinic acetylcholine receptor M1 (Rattus norvegicus) (UniProt P08482); experiment: qHTS Assay for Antagonists of Acetylcholine Muscarinic M1 Receptor: Kinetic Measurement of Intracellular Calcium Response (AID 943; active = well fitted curve in the direction sought with a large enough effect; an effect the other way counts as inactive or inconclusive;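 also: Fluo-4 calcium signal as peak divided by basal fluorescence over 4 min; nearly all actives have a fitted effect of over 75% in size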)
# Method in brief: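 Antagonism measured as reduction of carbachol-evoked (EC80, 100 nM final) calcium flux in rat M1-CHO cells after 10 min compound exposure. Fluo-4 signal read kinetically; ratio of maximal to basal fluorescence.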
smiles,measurement,setting,value
CC[C@H](CO)NC(=O)[C@@H]1C=C2c3cccc4c3c(cn4C)C[C@@H]2N(C)C1,"activity change, negative = inhibition",[1],-3.22% [at 38 µM]
same,"activity change, negative = inhibition",[2],-10.9% [at 38 µM]
same,outcome,[3],inactive
same,outcome,[4],inactive
same,Potency,[5],inactive
same,outcome,[6],inactive
same,outcome,[7],inactive
same,outcome,[8],inactive
same,outcome,[9],inactive
same,outcome,[10],inactive
same,outcome,[11],inactive
CCCCCCn1c(O)c(C=NCCN2CCCCC2)c(=O)[nH]c1=O,"activity change, negative = inhibition",[1],10.2%
same,outcome,[12],inactive
same,Potency,[13],> 20.6 µM
CN1CCc2c(c(N3CCCCC3)nc3n[nH]c(N)c23)C1,"activity change, negative = inhibition",[1],-3.37%
same,outcome,[12],inactive
same,Potency,[13],> 20.6 µM
CCOC(C(=O)OCC(O)CN(CC)CC)(c1ccccc1)c1ccccc1 (stereo not drawn),"activity change, negative = inhibition",[1],4.62%
same,outcome,[12],inactive
same,Potency,[13],> 20.6 µM
O=C1NCCN2CCCC12 (stereo not drawn),"activity change, negative = inhibition",[1],12%
same,"activity change, negative = inhibition",[2],-0.485%
same,outcome,[12],inactive
same,Potency,[13],> 20.6 µM
same,activation,[14],9.17%
C=C(C)[C@@H]1CN[C@H](C(=O)O)[C@H]1CC(=O)O,"activity change, negative = inhibition",[1],8.5% [at 38 µM]
same,"activity change, negative = inhibition",[2],0.349% [at 38 µM]
same,Potency,[13],> 46 µM
same,Potency,[15],> 46 µM
same,outcome,[4],inactive
same,Potency,[16],inactive
same,Potency,[17],inactive
same,Potency,[18],inactive
C=CCN1CC[C@@]23CCCC[C@@H]2[C@@H]1Cc1ccc(O)cc13,"activity change, negative = inhibition",[1],-10.4% [at 38 µM]
same,"activity change, negative = inhibition",[2],-24.3% [at 38 µM]
same,Potency,[13],> 46 µM
same,Potency,[15],> 46 µM
same,outcome,[3],inactive
same,outcome,[4],inactive
same,Potency,[19],inactive
same,outcome,[6],inactive
same,Potency,[20],inactive
same,outcome,[7],inactive
same,outcome,[8],inactive
same,outcome,[9],inactive
same,outcome,[10],inactive
same,outcome,[11],inactive
CCN(CC)C(=O)N[C@H]1C[C@H]2c3cccc4[nH]cc(c34)C[C@@H]2N(C)C1,"activity change, negative = inhibition",[1],9.81% [at 38 µM]
same,"activity change, negative = inhibition",[2],3.16% [at 38 µM]
same,outcome,[12],inactive
same,outcome,[3],inactive
same,outcome,[4],inactive
same,Potency,[16],inactive
same,Potency,[21],inactive
same,Potency,[17],0.0398 µM (active)
same,Potency,[5],inactive
same,outcome,[6],inactive
same,Potency,[22],inactive
same,outcome,[7],inactive
same,outcome,[8],inactive
same,outcome,[9],inactive
same,outcome,[10],inactive
same,outcome,[11],inactive
CC1CN=C(Nc2ccc(N(C)C)cc2)S1 (stereo not drawn),"activity change, negative = inhibition",[1],17.8%
same,"activity change, negative = inhibition",[2],-26.5%
same,outcome,[12],inactive
same,Potency,[13],> 20.6 µM
same,activation,[14],1.86%
